Laboratory results as given in PubChem BioAssay (EPA / NIEHS).
Inconclusive results are not listed. Active and inactive are the calls of the source. The calls were made as follows, unless noted: active = hit-call score of the fitted dose curve at least 0.9, where 1 is the maximum; inactive = score below 0.9.

What was measured:
[1] = target: Aryl hydrocarbon receptor (Homo sapiens) (UniProt P35869); assay: ATG_Ahr_CIS: Attagene CIS-FACTORIAL HepG2 Assay for human Aryl Hydrocarbon Receptor (Ahr) (AID 2282930); conditions: HepG2 AhR cis-factorial reporter transcription; actives raise or lower the signal
Aryl hydrocarbon receptor (Homo sapiens), sequence (P35869 whole entry, looked up): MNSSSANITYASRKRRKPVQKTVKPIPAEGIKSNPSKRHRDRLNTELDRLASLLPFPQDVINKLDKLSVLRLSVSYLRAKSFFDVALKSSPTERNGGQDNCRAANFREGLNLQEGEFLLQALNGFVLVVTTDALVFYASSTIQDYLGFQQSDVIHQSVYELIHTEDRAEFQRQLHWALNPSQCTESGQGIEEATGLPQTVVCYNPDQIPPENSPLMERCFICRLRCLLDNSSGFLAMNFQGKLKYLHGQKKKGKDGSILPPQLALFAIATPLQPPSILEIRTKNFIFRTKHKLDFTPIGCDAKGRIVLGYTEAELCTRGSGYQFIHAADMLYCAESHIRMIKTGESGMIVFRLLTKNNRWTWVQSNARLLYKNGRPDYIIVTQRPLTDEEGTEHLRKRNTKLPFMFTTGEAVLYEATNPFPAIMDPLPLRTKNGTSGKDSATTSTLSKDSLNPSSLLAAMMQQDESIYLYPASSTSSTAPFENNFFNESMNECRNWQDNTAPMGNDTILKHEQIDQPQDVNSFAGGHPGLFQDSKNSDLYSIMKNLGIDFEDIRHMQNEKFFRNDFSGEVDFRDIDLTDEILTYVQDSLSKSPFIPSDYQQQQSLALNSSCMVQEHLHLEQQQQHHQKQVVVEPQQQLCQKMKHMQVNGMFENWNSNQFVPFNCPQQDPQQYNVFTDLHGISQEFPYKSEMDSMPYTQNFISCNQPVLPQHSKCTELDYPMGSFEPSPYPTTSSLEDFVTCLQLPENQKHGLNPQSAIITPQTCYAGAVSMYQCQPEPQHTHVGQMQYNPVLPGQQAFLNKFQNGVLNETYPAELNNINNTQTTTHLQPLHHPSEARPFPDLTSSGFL
In short: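 Read-out: reporter mRNA quantified by RT-PCR with fluorescent primer extension and capillary electrophoresis. Human HepG2 liver cells carried transfected cis-promoter reporter units and were exposed to chemical for 24 h; gain or loss fitted relative to DMSO.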

[2] = ATG_AP_1_CIS: Attagene CIS-FACTORIAL HepG2 Assay for human Activator Protein 1 (AP-1) (AID 2282931); conditions: HepG2 Attagene cis-factorial AP-1 reporter mRNA; actives raise or lower the signal
In short: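 HepG2 cells transiently transfected with cis-element-driven multiplex reporter units; 24 h compound exposure. Reporter mRNA quantified by RT-PCR, FAM-labelled fragments resolved by capillary electrophoresis; bidirectional fit versus DMSO baseline.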

[3] = ATG_GLI_CIS: Attagene CIS-FACTORIAL HepG2 Assay for human Zinc Finger Protein GLI1 (AID 2282945); conditions: HepG2, Attagene cis-factorial reporter mRNA, GLI element; actives raise or lower the signal
In short: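 Transiently transfected HepG2 cells report endogenous transcription factor activity via cis-element-driven reporter units. After 24 h compound exposure, reporter mRNA was measured by RT-PCR with capillary electrophoresis; bidirectional fitting against DMSO baseline.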

[4] = target: Paired box protein Pax-6 (Homo sapiens) (UniProt P26367); assay: ATG_Pax6_CIS: Attagene CIS-FACTORIAL HepG2 Assay for human Paired Box 6 (PAX6) (AID 2282956); conditions: HepG2 CIS-FACTORIAL PAX6 reporter transcription, RNA readout; actives raise or lower the signal
Paired box protein Pax-6 (Homo sapiens), sequence (P26367 whole entry, looked up): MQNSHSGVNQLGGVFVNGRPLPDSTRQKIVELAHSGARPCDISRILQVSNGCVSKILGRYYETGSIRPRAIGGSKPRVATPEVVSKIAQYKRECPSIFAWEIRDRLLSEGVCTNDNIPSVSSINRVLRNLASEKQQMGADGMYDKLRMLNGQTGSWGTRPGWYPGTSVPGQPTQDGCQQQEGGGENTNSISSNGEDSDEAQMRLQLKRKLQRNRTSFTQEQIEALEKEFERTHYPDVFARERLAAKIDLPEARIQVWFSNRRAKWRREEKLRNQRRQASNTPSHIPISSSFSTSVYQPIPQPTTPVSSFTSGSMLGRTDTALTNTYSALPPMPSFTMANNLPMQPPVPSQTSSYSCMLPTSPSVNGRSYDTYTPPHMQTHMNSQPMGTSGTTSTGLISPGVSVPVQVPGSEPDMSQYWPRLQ
In short: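 After twenty-four hours of chemical exposure, transfected HepG2 cells are harvested for RNA. Cis-promoter reporter transcripts are amplified, fluorescently labelled and sized by capillary electrophoresis, with gain and loss of signal scored against DMSO.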

[5] = ATG_RORE_CIS: Attagene CIS-FACTORIAL HepG2 Assay for human RAR-related Orphan Receptor Element (RORE) (AID 2282959); conditions: HepG2 Attagene cis-factorial RORE reporter, mRNA; actives raise or lower the signal
In short: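 HepG2 cells transiently transfected with multiple cis-element reporter transcription units, exposed to chemical for 24 h. Reporter mRNA quantified by RT-PCR, 6-FAM primer-extension labeling, HpaI digestion and capillary electrophoresis; bidirectional fit versus DMSO baseline.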

[6] = ATG_TAL_CIS: Attagene CIS-FACTORIAL HepG2 Assay for human TAL Basal Promoter (AID 2282966); conditions: HepG2 Attagene cis-factorial TAL promoter reporter; actives raise or lower the signal;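 also: background control endpoint measuring basal TAL promoter reporter mRNA not a specific factor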
In short: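 RT-PCR plus capillary electrophoresis quantifies reporter mRNA induction in transiently transfected HepG2 cells after 24 h chemical treatment. DMSO serves as negative control and baseline for bidirectional fitting.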

[7] = ATG_TGFb_CIS: Attagene CIS-FACTORIAL HepG2 Assay for human Transforming Growth Factor (TGF) (AID 2282967); conditions: HepG2 Attagene CIS TGFb reporter, mRNA transcription; actives raise or lower the signal
In short: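 Endogenous TGFB1-linked transcription factor activity read as reporter mRNA via RT-PCR and capillary electrophoresis, 24 h after dosing transiently transfected HepG2 cells. Gain or loss of signal fitted relative to DMSO.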

[8] = ATG_VDRE_CIS: Attagene CIS-FACTORIAL HepG2 Assay for human Vitamin D Receptor Element (VDRE) (AID 2282968); conditions: HepG2 VDRE cis-reporter transcription, actives raise or lower the signal
In short: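 Cell-based multiplexed reporter format in human liver HepG2 cells, 24 h post-dose. Fluorescence from capillary electrophoresis of reporter cDNA gives the signal, with DMSO as negative control and baseline.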

[9] = target: X-box-binding protein 1 (Homo sapiens) (UniProt P17861); assay: ATG_Xbp1_CIS: Attagene CIS-FACTORIAL HepG2 Assay for human X-box Binding Protein 1 (XBP1) (AID 2282972); conditions: HepG2 XBP1 cis-element reporter, Attagene multiplex; actives raise or lower the signal
X-box-binding protein 1 (Homo sapiens), sequence (P17861 whole entry, looked up): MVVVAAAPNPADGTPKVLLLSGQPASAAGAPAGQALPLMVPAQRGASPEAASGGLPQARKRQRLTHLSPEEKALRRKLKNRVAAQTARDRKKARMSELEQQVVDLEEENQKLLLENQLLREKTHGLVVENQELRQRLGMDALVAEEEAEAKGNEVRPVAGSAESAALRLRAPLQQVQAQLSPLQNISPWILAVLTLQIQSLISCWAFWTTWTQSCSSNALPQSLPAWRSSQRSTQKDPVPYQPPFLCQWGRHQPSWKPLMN
In short: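 After a 24-hour chemical exposure of HepG2 cells carrying cis-regulated reporters, reporter mRNA levels are assessed. Quantification uses RT-PCR, 6-FAM labelling and capillary electrophoresis. Gain- or loss-of-signal is fitted against DMSO.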

[10] = ATG_NFI_CIS: Attagene CIS-FACTORIAL HepG2 Assay for human Nuclear Factor I (NFI) (AID 2282989); conditions: HepG2 cis-regulatory reporter, NFI response element transcription; actives raise or lower the signal
In short: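 Reporter transcripts were measured by RT-PCR with fluorescent primer extension and capillary electrophoresis 24 h post-treatment. HepG2 cells carried transiently transfected cis-regulated reporter constructs reporting endogenous factor activity; gain or loss fitted against DMSO baseline.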

[11] = target: Myc proto-oncogene protein (Homo sapiens) (UniProt P01106); assay: ATG_Myc_CIS: Attagene CIS-FACTORIAL HepG2 Assay for human Myelocytomatosis (Myc) Proto-Oncogene Transcription Factor (AID 2282990); conditions: HepG2, Attagene cis-reporter transcription factor activity; actives raise or lower the signal
Myc proto-oncogene protein (Homo sapiens), sequence (P01106 whole entry, looked up, the tested form may be a part): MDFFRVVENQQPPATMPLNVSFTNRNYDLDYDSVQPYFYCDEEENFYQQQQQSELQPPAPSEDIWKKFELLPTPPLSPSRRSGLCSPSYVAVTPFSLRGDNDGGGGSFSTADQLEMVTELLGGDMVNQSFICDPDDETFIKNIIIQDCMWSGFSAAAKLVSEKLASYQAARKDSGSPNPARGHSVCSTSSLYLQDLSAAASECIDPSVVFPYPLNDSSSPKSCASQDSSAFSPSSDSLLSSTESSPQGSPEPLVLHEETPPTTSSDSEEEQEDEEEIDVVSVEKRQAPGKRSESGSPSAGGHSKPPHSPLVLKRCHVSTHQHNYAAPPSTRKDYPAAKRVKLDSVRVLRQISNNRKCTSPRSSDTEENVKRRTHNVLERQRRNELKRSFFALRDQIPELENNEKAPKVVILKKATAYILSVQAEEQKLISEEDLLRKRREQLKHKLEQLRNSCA
In short: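 Read-out: fluorescent reporter mRNA fragments resolved by capillary electrophoresis after RT-PCR. Human HepG2 liver cells carried transfected cis-element reporter units and were dosed for 24 h. Gain or loss of signal fitted relative to DMSO baseline.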

[12] = ATG_NF_kB_CIS: Attagene CIS-FACTORIAL HepG2 Assay for human Nuclear Factor Kappa B (NF-kB) (AID 2282991); conditions: HepG2 Attagene cis-factorial NF-kB reporter mRNA; actives raise or lower the signal
In short: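 HepG2 cells transiently transfected with multiplexed cis-element reporter units measuring endogenous transcription factor activity; reporter mRNA read 24 h after dosing by RT-PCR, fluorescent labelling, HpaI digestion and capillary electrophoresis. Bidirectional fit against DMSO baseline.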

[13] = ATG_NRF2_ARE_CIS: Attagene CIS-FACTORIAL HepG2 Assay for human Nuclear Factor Erythroid 2 Related Factor 2 (NFR2) response to Antioxidant Response Elements (ARE) (AID 2282992); conditions: HepG2 Attagene ARE/NRF2 reporter, transcription factor activity; actives raise or lower the signal;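 as to AC50: reporter mRNA level measured by RT-PCR and capillary electrophoresis fluorescence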
In short: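 Cis-factorial assay: transfected HepG2 reporter library, 24 h dosing, mRNA readout via RT-PCR/CE; DMSO-referenced bidirectional analysis.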

[14] = ATG_Oct_MLP_CIS: Attagene CIS-FACTORIAL HepG2 Assay for human Octamer-Binding Transcription Factor (Oct) (AID 2282993); conditions: HepG2 Attagene cis-factorial Oct reporter, mRNA; actives raise or lower the signal
In short: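 Readout is reporter transcript level from RT-PCR with fluorescent primer extension and capillary electrophoresis, fitted in both directions against DMSO. Transfected HepG2 reporter units report endogenous factor activity after 24 h dosing.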

[15] = target: Cellular tumor antigen p53 (Homo sapiens) (UniProt P04637); assay: ATG_p53_CIS: Attagene CIS-FACTORIAL HepG2 Assay for human p53 Transcription Factor (AID 2282994); conditions: HepG2 p53 cis-element reporter, Attagene mRNA; actives raise or lower the signal
Cellular tumor antigen p53 (Homo sapiens), sequence (P04637 whole entry, looked up): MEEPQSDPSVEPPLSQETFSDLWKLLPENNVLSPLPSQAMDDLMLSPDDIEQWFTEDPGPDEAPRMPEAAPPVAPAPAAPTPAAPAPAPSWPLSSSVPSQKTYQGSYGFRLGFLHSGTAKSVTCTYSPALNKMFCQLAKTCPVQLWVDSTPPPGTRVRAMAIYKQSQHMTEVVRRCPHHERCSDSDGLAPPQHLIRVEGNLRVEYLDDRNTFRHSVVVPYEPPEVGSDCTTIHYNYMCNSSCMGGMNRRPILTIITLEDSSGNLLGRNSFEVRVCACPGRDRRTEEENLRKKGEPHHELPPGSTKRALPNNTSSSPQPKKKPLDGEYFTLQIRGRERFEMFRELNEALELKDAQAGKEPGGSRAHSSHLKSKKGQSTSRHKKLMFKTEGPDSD
In short: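 Using HepG2 hepatoma cells carrying cis-acting multiplexed reporters, mRNA induction is detected after a 24 h exposure. Gain- and loss-of-signal responses are fitted relative to DMSO-treated cells.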

[16] = target: Peroxisome proliferator-activated receptor gamma (Homo sapiens) (UniProt P37231); assay: ATG_PPARg_TRANS: Attagene TRANS-FACTORIAL HepG2 Assay for human Peroxisome Proliferator-activated Receptor-gamma (PPARg) (AID 2283007; active = hit-call score of the fitted dose curve at least 0.9, where 1 is the maximum)
Peroxisome proliferator-activated receptor gamma (Homo sapiens), sequence (P37231 whole entry, looked up, the tested form may be a part): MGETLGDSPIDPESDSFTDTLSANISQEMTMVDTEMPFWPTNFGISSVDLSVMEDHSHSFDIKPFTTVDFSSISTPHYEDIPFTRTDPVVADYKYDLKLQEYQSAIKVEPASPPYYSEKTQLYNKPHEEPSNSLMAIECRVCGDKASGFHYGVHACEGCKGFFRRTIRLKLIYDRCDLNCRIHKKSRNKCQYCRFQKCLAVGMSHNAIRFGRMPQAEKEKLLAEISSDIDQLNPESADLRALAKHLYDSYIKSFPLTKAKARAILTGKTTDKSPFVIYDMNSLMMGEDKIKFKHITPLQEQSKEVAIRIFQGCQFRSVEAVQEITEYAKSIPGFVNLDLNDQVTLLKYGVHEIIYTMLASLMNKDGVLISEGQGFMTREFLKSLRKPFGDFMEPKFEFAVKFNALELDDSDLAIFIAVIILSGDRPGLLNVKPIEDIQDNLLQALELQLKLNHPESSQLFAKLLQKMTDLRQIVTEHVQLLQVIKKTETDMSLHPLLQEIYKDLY
In short: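 HepG2 cells transiently transfected with multiplexed GAL4-UAS reporter units and exogenous chimeric NR-Gal4 proteins; reporter mRNA quantified after 24 h compound exposure by RT-PCR, fluorescent labelling, HpaI digestion and capillary electrophoresis; gain-of-signal fitted versus DMSO baseline.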

[17] = target: Nuclear receptor subfamily 1 group I member 2 (Homo sapiens) (UniProt O75469); assay: ATG_PXR_TRANS: Attagene TRANS-FACTORIAL HepG2 Assay for human Pregnane X Receptor (PXR) (AID 2283008; active = hit-call score of the fitted dose curve at least 0.9, where 1 is the maximum)
Nuclear receptor subfamily 1 group I member 2 (Homo sapiens), sequence (O75469 whole entry, looked up, the tested form may be a part): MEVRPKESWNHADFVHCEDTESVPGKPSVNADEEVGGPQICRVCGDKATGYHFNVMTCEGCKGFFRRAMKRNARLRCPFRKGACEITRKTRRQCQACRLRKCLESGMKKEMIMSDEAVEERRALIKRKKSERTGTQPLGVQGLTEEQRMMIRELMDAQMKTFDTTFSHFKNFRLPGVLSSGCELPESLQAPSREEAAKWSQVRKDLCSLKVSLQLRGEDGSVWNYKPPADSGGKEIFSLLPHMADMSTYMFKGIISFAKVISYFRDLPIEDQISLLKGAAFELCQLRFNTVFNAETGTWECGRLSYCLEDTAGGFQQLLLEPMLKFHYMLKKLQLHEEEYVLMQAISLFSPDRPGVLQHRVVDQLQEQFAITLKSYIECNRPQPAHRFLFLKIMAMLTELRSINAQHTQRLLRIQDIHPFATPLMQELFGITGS
In short: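 Fluorescence intensity of FAM-labelled, HpaI-digested reporter amplicons, separated by capillary electrophoresis, quantifies induction. HepG2 cells with PXR-Gal4 trans-reporter system were exposed 24 h; DMSO defines baseline.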

[18] = ATG_XTT_Cytotoxicity: Cytotoxicity Assessment in the Attagene TRANS-FACTORIAL HepG2 Assay (AID 2283584; active = hit-call score of the fitted dose curve at least 0.9, where 1 is the maximum;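 as to AC50: cells exposed to compound for 24 h before reading; active means loss of viability signal versus DMSO baseline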)
In short: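 Viability endpoint from XTT after 24 h chemical exposure of reporter-transfected human HepG2 liver cells; signal loss fitted relative to DMSO negative control.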

[19] = ATG_M_32_TRANS: Attagene TRANS-FACTORIAL HepG2 Assay for M32 Transcription Factor (Internal Marker) (AID 2282984; active = hit-call score of the fitted dose curve at least 0.9, where 1 is the maximum;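 also: transcript level of a background control reporter unit measured by RT-PCR and capillary electrophoresis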); conditions: HepG2 Attagene TRANS M32 internal marker reporter
In short: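 Capillary electrophoresis of 6-FAM-labelled reporter fragments gives the signal; data fitted for gain over DMSO negative control. Source: HepG2 cells bearing transient multiple reporter transcription units, 24 h exposure.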

[20] = ATG_BRE_CIS: Attagene CIS-FACTORIAL HepG2 Assay for human Bone Morphogenetic Protein (BMP) Response Element (BRE) (AID 2282933); conditions: HepG2 BMP response element reporter, Attagene transcription factor profiling; actives raise or lower the signal
In short: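 Endogenous transcription factor activity read in transiently transfected HepG2 cells after 24 h chemical exposure. Bidirectional curve fitting against DMSO; readout is reporter transcript level by RT-PCR with capillary electrophoresis of labelled products.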

Measured: AC50

O=[N+]([O-])c1cc(C(F)(F)F)c(Cl)c([N+](=O)[O-])c1Cl
active: [4] 2.77 µM | [8] 5.51 µM | [10] 6.17 µM | [12] 3.71 µM | [13] 1.3 µM | [16] 8.34 µM | [18] 57.7 µM
not listed: [19] | [20]
inactive: all other assays above

CCC(C)c1cc([N+](=O)[O-])cc([N+](=O)[O-])c1OC(=O)C=C(C)C (stereo not drawn)
inactive: [1] | [5] | [6] | [19] | [11] | [12] | [18]
active: [2] 25.1 µM | [3] 24.8 µM | [4] 37.1 µM | [8] 0.86 µM | [9] 27.2 µM | [10] 25.5 µM | [13] 3.47 µM | [14] 25.8 µM | [15] 48.3 µM | [16] 1.05 µM | [17] 1.6 µM

CCC(C)(C)O
not listed: [2] | [3] | [12] | [15] | [16]
inactive: all other assays above

COC(C)(C)CCC[C@H](C)C/C=C/C(C)=C/C(=O)OC(C)C
active: [20] 84.6 µM | [13] 52.8 µM | [15] 157 µM | [16] 7.82 µM | [17] 16.3 µM
not listed: [2] | [3] | [4] | [8] | [18]
inactive: all other assays above

CNC(=O)Oc1cc(C)c(SC)c(C)c1
active: [8] 51.8 µM | [9] 68.3 µM | [14] 68.7 µM | [17] 13.3 µM
not listed: [4] | [7] | [16] | [18] | [19] | [20]
inactive: all other assays above

Nc1ccccc1C(=O)Oc1ccc2ccccc2c1
inactive: [5] | [8] | [9] | [11] | [15] | [18]
active: [20] 161 µM | [3] 70.9 µM | [4] 46.9 µM | [6] 116 µM | [7] 12 µM | [10] 85.4 µM | [13] 31.7 µM | [14] 54.7 µM | [16] 54.9 µM | [17] 48.6 µM

CCc1cc(C)cc(CC)c1-c1c(OC(=O)C(C)(C)C)n2n(c1=O)CCOCC2
not listed: [2] | [18] | [20]
inactive: all other assays above
